# According to the supplement of paper PMC8728848:
# About 410 targets per protein were measured; listed, in parts, are those with the strongest signals and a random draw of the rest.
# B1: SUN4P (Saccharomyces cerevisiae), P53616 (protein)
# chain: MGSSHHHHHHSSGLVPRGSHNGSIYGDLADFSGPYEKFEDGTIPCGQFPSGQGVIPISWLDEGGWSGVENTDTSTGGSCKEGSYCSYACQPGMSKTQWPSDQPSDGRSIGGLLCKDGYLYRSNTDTDYLCEWGVDAAYVVSELSNDVAICLTDYPGTENMVIPTYVQAGDSLPLTVVDQDTYYTWQGLKTSAQYYVNNAGISVEDACVWGSSSSGVGNWAPLNFGAGSSDGVAYLSLIPNPNNGNALNFNVKIVAADDSSTVNGECIYENGSFSGGSDGCTVSVTAGKAKFVLYN
# Key:
# Assay in all cases: glycan array binding signal (z-score within array); higher = stronger binding
# Settings in all cases: glycan notation: IUPAC condensed, linker removed; mutation: R276L
# [1] = biological target: Fuc(a1-2)Gal(b1-3)[Fuc(a1-4)]GlcNAc(b1-3)[Fuc(a1-3)[Gal(b1-4)]GlcNAc(b1-6)]Gal(b1-4)Glc
# In short: (§1)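 From the Consortium for Functional Glycomics database, 3228 arrays were curated, keeping only those whose protein sequence was available. Binding is given as a within-array Z-score averaged across arrays sharing a protein sequence and across linkers. Negative Z-scores can be read as non-binding.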
# [2] = biological target: Fuc(a1-2)Gal(b1-3)[Fuc(a1-4)]GlcNAc(b1-3)[Gal(b1-4)GlcNAc(b1-6)]Gal(b1-4)Glc
# In short: as §1
# [3] = biological target: Fuc(a1-2)Gal(b1-4)GlcNAc(b1-2)Man(a1-3)[Fuc(a1-2)Gal(b1-4)GlcNAc(b1-2)Man(a1-6)]Man(b1-4)GlcNAc(b1-4)GlcNAc
# In short: as §1
# [4] = biological target: Fuc(a1-2)Gal(b1-4)GlcNAc(b1-3)GalNAc
# In short: as §1
# [5] = biological target: Fuc(a1-2)Gal(b1-4)GlcNAc(b1-3)[Fuc(a1-2)Gal(b1-4)GlcNAc(b1-6)]GalNAc
# In short: as §1
# [6] = biological target: Fuc(a1-2)Gal(b1-4)GlcNAc6S
# In short: as §1
# [7] = biological target: Fuc(a1-2)[GalNAc(a1-3)]Gal(b1-3)GalNAc(b1-3)Gal(a1-4)Gal(b1-4)Glc
# In short: as §1
# [8] = biological target: Fuc(a1-2)[GalNAc(a1-3)]Gal(b1-3)GlcNAc
# In short: as §1
# [9] = biological target: Fuc(a1-2)[GalNAc(b1-3)]Gal
# In short: as §1
# [10] = biological target: Gal(a1-3)Gal(b1-3)[Fuc(a1-4)]GlcNAc(b1-2)Man(a1-3)[Gal(a1-3)Gal(b1-3)[Fuc(a1-4)]GlcNAc(b1-2)Man(a1-6)]Man(b1-4)GlcNAc(b1-4)GlcNAc
# In short: as §1
# Gal(a1-4)GlcNAc = biological target: Gal(a1-4)GlcNAc
# In short: as §1
# Gal(b1-2)Gal = biological target: Gal(b1-2)Gal
# In short: as §1
# Gal(b1-3)Gal = biological target: Gal(b1-3)Gal
# In short: as §1
# Gal(b1-3)GalNAc = biological target: Gal(b1-3)GalNAc
# In short: as §1
# Gal(b1-3)GalNAc(b1-3)Gal = biological target: Gal(b1-3)GalNAc(b1-3)Gal
# In short: as §1
# [11] = biological target: Gal(b1-3)GalNAc(b1-4)Gal(b1-4)Glc
# In short: as §1
# Gal(b1-3)GlcNAc = biological target: Gal(b1-3)GlcNAc
# In short: as §1
# [12] = biological target: Gal(b1-3)GlcNAc(b1-2)Man(a1-3)[Gal(b1-3)GlcNAc(b1-2)Man(a1-6)]Man(b1-4)GlcNAc(b1-4)GlcNAc
# In short: as §1
# [13] = biological target: Gal(b1-3)GlcNAc(b1-3)Gal(b1-4)Glc
# In short: as §1
# [14] = biological target: Gal(b1-3)GlcNAc(b1-3)Gal(b1-4)GlcNAc(b1-2)[Gal(b1-3)GlcNAc(b1-3)Gal(b1-4)GlcNAc(b1-6)]Man(a1-6)[Gal(b1-3)GlcNAc(b1-3)Gal(b1-4)GlcNAc(b1-2)Man(a1-3)]Man(b1-4)GlcNAc(b1-4)[Fuc(a1-6)]GlcNAc
# In short: as §1
# [15] = biological target: Gal(b1-3)[Neu5Ac(a2-6)]GalNAc
# In short: as §1
# [16] = biological target: Gal(b1-4)GlcNAc(b1-2)Man(a1-3)Man(b1-4)GlcNAc(b1-4)GlcNAc
# In short: as §1
# [17] = biological target: Gal(b1-4)GlcNAc(b1-2)Man(a1-3)[GlcNAc(b1-2)Man(a1-6)]Man(b1-4)GlcNAc(b1-4)GlcNAc
# In short: as §1
# [18] = biological target: Gal(b1-4)GlcNAc(b1-2)[Gal(b1-4)GlcNAc(b1-4)]Man(a1-3)[GlcNAc(b1-4)][Gal(b1-4)GlcNAc(b1-2)[Gal(b1-4)GlcNAc(b1-6)]Man(a1-6)]Man(b1-4)GlcNAc(b1-4)GlcNAc
# In short: as §1
# [19] = biological target: Gal(b1-4)GlcNAc(b1-3)Gal(b1-4)GlcNAc(b1-2)[Gal(b1-4)GlcNAc(b1-3)Gal(b1-4)GlcNAc(b1-6)]Man(a1-6)[Gal(b1-4)GlcNAc(b1-3)Gal(b1-4)GlcNAc(b1-2)Man(a1-3)]Man(b1-4)GlcNAc(b1-4)GlcNAc
# In short: as §1
# [20] = biological target: Gal(b1-4)GlcNAc(b1-3)Gal(b1-4)GlcNAc(b1-3)Gal(b1-4)GlcNAc(b1-2)Man(a1-3)[Gal(b1-4)GlcNAc(b1-3)Gal(b1-4)GlcNAc(b1-3)Gal(b1-4)GlcNAc(b1-2)Man(a1-6)]Man(b1-4)GlcNAc(b1-4)GlcNAc
# In short: as §1
# [21] = biological target: Gal(b1-4)GlcNAc(b1-3)Gal(b1-4)GlcNAc(b1-3)Gal(b1-4)GlcNAc(b1-2)[Gal(b1-4)GlcNAc(b1-3)Gal(b1-4)GlcNAc(b1-3)Gal(b1-4)GlcNAc(b1-6)]Man(a1-6)[Gal(b1-4)GlcNAc(b1-3)Gal(b1-4)GlcNAc(b1-3)Gal(b1-4)GlcNAc(b1-2)Man(a1-3)]Man(b1-4)GlcNAc(b1-4)[Fuc(a1-6)]GlcNAc
# In short: as §1
# [22] = biological target: Gal(b1-4)GlcNAc(b1-6)GalNAc
# In short: as §1
# Gal3S6S(b1-4)GlcNAc = biological target: Gal3S6S(b1-4)GlcNAc
# In short: as §1
# Gal4S6S(b1-4)GlcNAc = biological target: Gal4S6S(b1-4)GlcNAc
# In short: as §1
# GalNAc(b1-4)GlcNAc = biological target: GalNAc(b1-4)GlcNAc
# In short: as §1
# Glc(a1-6)Glc(a1-6)Glc = biological target: Glc(a1-6)Glc(a1-6)Glc
# In short: as §1
# [23] = biological target: GlcNAc(a1-4)Gal(b1-3)GlcNAc
# In short: as §1
# [24] = biological target: GlcNAc(a1-4)Gal(b1-4)GlcNAc(b1-3)Gal(b1-4)Glc
# In short: as §1
# [25] = biological target: GlcNAc(a1-4)Gal(b1-4)GlcNAc(b1-3)Gal(b1-4)GlcNAc
# In short: as §1
# [26] = biological target: GlcNAc(b1-3)Gal(b1-4)GlcNAc(b1-3)GalNAc
# In short: as §1
# [27] = biological target: Man(a1-3)[Man(a1-6)]Man(b1-4)GlcNAc(b1-4)GlcNAc
# In short: as §1
# [28] = biological target: Man(a1-3)[Man(a1-6)]Man(b1-4)GlcNAc(b1-4)[Fuc(a1-6)]GlcNAc
# In short: as §1
# [29] = biological target: Neu5Ac(a2-3)Gal(b1-3)GlcNAc
# In short: as §1
# [30] = biological target: Neu5Ac(a2-3)Gal(b1-3)[Neu5Ac(a2-6)]GalNAc
# In short: as §1
# Neu5Ac(a2-3)Gal(b1-4)Glc = biological target: Neu5Ac(a2-3)Gal(b1-4)Glc
# In short: as §1
# [31] = biological target: Neu5Ac(a2-3)Gal6S(b1-4)[Fuc(a1-3)]GlcNAc
# In short: as §1
# [32] = biological target: Neu5Ac(a2-3)[GalNAc(b1-4)]Gal(b1-4)Glc
# In short: as §1
# [33] = biological target: Neu5Ac(a2-6)Gal(b1-4)GlcNAc(b1-2)Man
# In short: as §1
# [34] = biological target: Neu5Ac(a2-6)Gal(b1-4)GlcNAc(b1-2)Man(a1-6)[GlcNAc(b1-2)Man(a1-3)]Man(b1-4)GlcNAc(b1-4)GlcNAc
# In short: as §1
# [35] = biological target: Neu5Ac(a2-6)GlcNAc(b1-4)GlcNAc
# In short: as §1
# [36] = biological target: Neu5Gc(a2-3)Gal(b1-3)GlcNAc
# In short: as §1
# [37] = biological target: Neu5Gc(a2-3)Gal(b1-4)GlcNAc(b1-3)Gal(b1-4)GlcNAc(b1-2)Man(a1-3)[Neu5Gc(a2-3)Gal(b1-4)GlcNAc(b1-3)Gal(b1-4)GlcNAc(b1-2)Man(a1-6)]Man(b1-4)GlcNAc(b1-4)GlcNAc
# In short: as §1
binder,measurement,setting,value
B1,glycan array binding signal (z-score),[1],-1.15
same,glycan array binding signal (z-score),[2],-0.39
same,glycan array binding signal (z-score),[3],-0.72
same,glycan array binding signal (z-score),[4],-0.667
same,glycan array binding signal (z-score),[5],-0.351
same,glycan array binding signal (z-score),[6],1.81
same,glycan array binding signal (z-score),[7],-0.881
same,glycan array binding signal (z-score),[8],-0.545
same,glycan array binding signal (z-score),[9],1.77
same,glycan array binding signal (z-score),[10],-0.029
same,glycan array binding signal (z-score),Gal(a1-4)GlcNAc,-0.2
same,glycan array binding signal (z-score),Gal(b1-2)Gal,0.046
same,glycan array binding signal (z-score),Gal(b1-3)Gal,1.8
same,glycan array binding signal (z-score),Gal(b1-3)GalNAc,2.6
same,glycan array binding signal (z-score),Gal(b1-3)GalNAc(b1-3)Gal,7.07
same,glycan array binding signal (z-score),[11],11.2
same,glycan array binding signal (z-score),Gal(b1-3)GlcNAc,-0.318
same,glycan array binding signal (z-score),[12],-0.366
same,glycan array binding signal (z-score),[13],-0.852
same,glycan array binding signal (z-score),[14],2.11
same,glycan array binding signal (z-score),[15],2.79
same,glycan array binding signal (z-score),[16],-0.274
same,glycan array binding signal (z-score),[17],-0.054
same,glycan array binding signal (z-score),[18],0.051
same,glycan array binding signal (z-score),[19],-0.671
same,glycan array binding signal (z-score),[20],0.667
same,glycan array binding signal (z-score),[21],2.41
same,glycan array binding signal (z-score),[22],-0.068
same,glycan array binding signal (z-score),Gal3S6S(b1-4)GlcNAc,1.73
same,glycan array binding signal (z-score),Gal4S6S(b1-4)GlcNAc,0.289
same,glycan array binding signal (z-score),GalNAc(b1-4)GlcNAc,-0.514
same,glycan array binding signal (z-score),Glc(a1-6)Glc(a1-6)Glc,-1.11
same,glycan array binding signal (z-score),[23],1.83
same,glycan array binding signal (z-score),[24],-1.22
same,glycan array binding signal (z-score),[25],-0.664
same,glycan array binding signal (z-score),[26],2.14
same,glycan array binding signal (z-score),[27],-0.241
same,glycan array binding signal (z-score),[28],-0.543
same,glycan array binding signal (z-score),[29],0.214
same,glycan array binding signal (z-score),[30],-0.468
same,glycan array binding signal (z-score),Neu5Ac(a2-3)Gal(b1-4)Glc,-1.01
same,glycan array binding signal (z-score),[31],-1.12
same,glycan array binding signal (z-score),[32],1.36
same,glycan array binding signal (z-score),[33],0.374
same,glycan array binding signal (z-score),[34],0.936
same,glycan array binding signal (z-score),[35],2.98
same,glycan array binding signal (z-score),[36],0.424
same,glycan array binding signal (z-score),[37],-0.663
